Measurements taken from PubChem BioAssay (NCATS).
Results filed as inconclusive are left out. Some compounds were tested as several samples or in several runs, with calls that do not always agree. Active and inactive are the calls of the source. Unless noted, the call rests on the fitted dose curve; in most records, active means well fitted curve in the direction sought with a large enough effect; inconclusive means small, poorly fitted or top-dose-only effect, or another doubt; inactive means no such curve, though single readings can be large; an effect the other way counts as inactive or inconclusive.

Assays:
[1] = target: Cytochrome P450 2C9 (Homo sapiens) (UniProt P11712); assay: qHTS Assay for Inhibitors and Substrates of Cytochrome P450 2C9 (AID 883); further: potency means the concentration at half of the fitted maximal effect; nearly all actives have a fitted effect of over 60% in size
Cytochrome P450 2C9 (Homo sapiens), sequence (P11712 whole entry, looked up): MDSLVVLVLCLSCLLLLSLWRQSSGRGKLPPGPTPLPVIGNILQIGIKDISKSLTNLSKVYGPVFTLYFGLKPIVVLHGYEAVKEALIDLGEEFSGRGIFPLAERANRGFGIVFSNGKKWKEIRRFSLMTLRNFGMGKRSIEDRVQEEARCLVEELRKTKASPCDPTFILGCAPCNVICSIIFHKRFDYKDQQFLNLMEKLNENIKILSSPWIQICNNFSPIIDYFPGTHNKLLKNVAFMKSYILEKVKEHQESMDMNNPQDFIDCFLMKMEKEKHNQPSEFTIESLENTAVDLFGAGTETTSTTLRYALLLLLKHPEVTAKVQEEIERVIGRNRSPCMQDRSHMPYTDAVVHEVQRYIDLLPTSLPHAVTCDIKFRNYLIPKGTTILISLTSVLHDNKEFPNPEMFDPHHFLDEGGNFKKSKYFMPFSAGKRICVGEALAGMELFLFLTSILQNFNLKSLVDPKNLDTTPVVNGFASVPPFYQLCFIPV
How it was run: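 Signal: luciferase luminescence reporting luciferin produced by CYP2C9. Conditions: 10nM enzyme, Luciferin-H 100uM at KM, 25mM KPO4, 37C, 60 min NADPH-driven reaction. Reference: 57uM sulphaphenazole as 100% inhibition.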

[2] = target: Cytochrome P450 3A4 (Homo sapiens) (UniProt P08684); assay: qHTS Assay for Inhibitors and Substrates of Cytochrome P450 3A4 (AID 884); further: nearly all actives have a fitted effect of over 50% in size; further: potency means the concentration at half of the fitted maximal effect; on activity change, negative = inhibition: series mostly up to about 57 µM; on the % scale 0 is the no-effect control and ±100 the full control effect
Cytochrome P450 3A4 (Homo sapiens), sequence (P08684 whole entry, looked up): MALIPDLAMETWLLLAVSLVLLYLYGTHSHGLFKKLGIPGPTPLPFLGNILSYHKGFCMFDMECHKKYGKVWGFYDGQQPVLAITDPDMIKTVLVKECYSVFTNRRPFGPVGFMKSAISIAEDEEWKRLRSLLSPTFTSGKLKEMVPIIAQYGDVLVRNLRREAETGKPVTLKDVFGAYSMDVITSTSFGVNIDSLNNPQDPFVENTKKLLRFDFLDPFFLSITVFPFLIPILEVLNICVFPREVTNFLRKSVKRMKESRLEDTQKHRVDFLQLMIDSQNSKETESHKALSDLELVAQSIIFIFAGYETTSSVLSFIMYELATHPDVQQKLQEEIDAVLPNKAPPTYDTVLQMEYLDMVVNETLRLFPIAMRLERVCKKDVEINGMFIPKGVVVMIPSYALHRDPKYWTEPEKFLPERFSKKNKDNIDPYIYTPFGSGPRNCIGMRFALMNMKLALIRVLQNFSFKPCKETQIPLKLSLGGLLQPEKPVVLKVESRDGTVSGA
How it was run: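 20 nM human CYP3A4 with 25 uM Luciferin-PPXE (at KM) in 200 mM KPO4, preincubated 10 min with compound; NADPH regeneration started a 60 min RT reaction. Luciferin detected by luminescence, normalized to 57 uM ketoconazole as full inhibition.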

[3] = target: Cytochrome P450 3A4 (Homo sapiens) (UniProt P08684); assay: qHTS Assay for Activators of Cytochrome P450 3A4 (AID 885); further: nearly all actives have a fitted effect of over 65% in size
How it was run: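 Quantitative HTS format: compounds preincubated with 20nM human CYP3A4 and Luciferin-PPXE substrate at KM, reaction started by NADPH regeneration, stopped after 60 min, luciferase luminescence read 20 min later.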

[4] = target: Cytochrome P450 2D6 (Homo sapiens) (UniProt P10635); assay: qHTS Assay for Inhibitors and Substrates of Cytochrome P450 2D6 (AID 891);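 further: luciferin methyl ether substrate demethylated by CYP2D6 with NADPH regeneration; on the % scale 0 is the no-effect control and ±100 the full control effect; nearly all actives have a fitted effect of over 60% in size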
Cytochrome P450 2D6 (Homo sapiens), sequence (P10635 whole entry, looked up): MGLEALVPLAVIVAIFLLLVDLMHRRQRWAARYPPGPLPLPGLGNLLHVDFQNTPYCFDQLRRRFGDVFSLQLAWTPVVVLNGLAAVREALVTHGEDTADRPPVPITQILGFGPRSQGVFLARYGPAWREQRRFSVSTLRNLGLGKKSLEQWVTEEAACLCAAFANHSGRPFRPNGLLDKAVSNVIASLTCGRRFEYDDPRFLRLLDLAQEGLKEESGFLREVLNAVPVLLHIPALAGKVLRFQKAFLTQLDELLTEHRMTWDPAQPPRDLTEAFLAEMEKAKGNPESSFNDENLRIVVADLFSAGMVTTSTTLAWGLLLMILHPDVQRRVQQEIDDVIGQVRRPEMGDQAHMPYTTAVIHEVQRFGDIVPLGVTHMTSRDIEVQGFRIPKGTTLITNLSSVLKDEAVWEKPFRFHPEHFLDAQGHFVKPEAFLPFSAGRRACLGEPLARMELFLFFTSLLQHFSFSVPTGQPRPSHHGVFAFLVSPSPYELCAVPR
How it was run: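 Human CYP2D6 (5 nM) with 30 uM Luciferin-ME EGE (at Km) in 100 mM KPO4, compound preincubated 10 min, then NADPH regeneration system for 60 min at room temperature. Luciferin read by luminescence; normalized to 1.43 uM quinidine.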

[5] = target: Cytochrome P450 2C19 (Homo sapiens) (UniProt P33261); assay: qHTS Assay for Inhibitors and Substrates of Cytochrome P450 2C19 (AID 899); further: potency means the concentration at half of the fitted maximal effect; nearly all actives have a fitted effect of over 60% in size
Cytochrome P450 2C19 (Homo sapiens), sequence (P33261 whole entry, looked up): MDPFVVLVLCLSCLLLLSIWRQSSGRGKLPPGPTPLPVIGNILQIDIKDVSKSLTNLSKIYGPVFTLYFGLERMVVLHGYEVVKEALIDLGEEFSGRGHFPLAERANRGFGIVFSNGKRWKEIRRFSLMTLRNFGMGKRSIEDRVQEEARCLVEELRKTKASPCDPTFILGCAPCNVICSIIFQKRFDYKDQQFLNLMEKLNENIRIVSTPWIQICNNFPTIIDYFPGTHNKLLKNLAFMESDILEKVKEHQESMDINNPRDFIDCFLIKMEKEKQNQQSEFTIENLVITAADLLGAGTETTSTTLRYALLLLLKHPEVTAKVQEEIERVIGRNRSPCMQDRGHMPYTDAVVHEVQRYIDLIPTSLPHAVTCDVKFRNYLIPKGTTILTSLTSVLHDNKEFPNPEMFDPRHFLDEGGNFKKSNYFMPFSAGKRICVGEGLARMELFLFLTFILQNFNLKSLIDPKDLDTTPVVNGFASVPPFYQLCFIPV
How it was run: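 Signal comes from luciferase acting on luciferin released by CYP2C19-mediated hydroxylation of Luciferin-H EGE, 10uM (KM). Assay mix: 5nM enzyme, 50mM KPO4; 60 min at 37C with NADPH regeneration. Data normalized against 57uM ketoconazole.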

[6] = qHTS for Inhibitors of Plasmodium falciparum (DD2) proliferation (AID 504314);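 further: parasite DNA measured by SYBR Green fluorescence after red cell lysis; plate controls were DMSO vehicle for no effect and artemisinin wells for full effect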
How it was run: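 Fluorescence read-out (ex 485/em 535 nm) of SYBR Green-stained parasite DNA quantifies intraerythrocytic growth. Cultures at 0.3% parasitemia and 2.5% hematocrit were treated for 72 h; data normalized to DMSO and 0.29 uM artemisinin wells.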

[7] = qHTS for Inhibitors of Plasmodium falciparum (GB4) proliferation (AID 504315);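 further: 0% = DMSO vehicle and -100% = 0.29 µM artemisinin control; nearly all actives have a fitted effect of over 50% in size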
How it was run: (§1)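 Erythrocytes infected with P. falciparum line (0.3% parasitemia, 2.5% hematocrit final) incubated with compounds 72 h at 37 °C, 5% CO2; SYBR Green lysis buffer added, fluorescence read next day. Normalized to 0.29 uM artemisinin and DMSO.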

[8] = qHTS for Inhibitors of Plasmodium falciparum (7G8) proliferation (AID 504316); further: nearly all actives have a fitted effect of over 65% in size; further: potency means the concentration at half of the fitted maximal effect;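 on activity change, negative = inhibition: series mostly up to about 6.7 µM; 0% = DMSO vehicle and -100% = 0.29 µM artemisinin full kill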
How it was run: as §1

[9] = qHTS for Inhibitors of Plasmodium falciparum (HB3) proliferation (AID 504318); further: nearly all actives have a fitted effect of over 60% in size; further: potency means the concentration at half of the fitted maximal effect;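 on activity change, negative = inhibition: 0% = DMSO vehicle and -100% = artemisinin control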
How it was run: as §1

[10] = target: Atrial natriuretic peptide receptor 1 (Homo sapiens) (UniProt P16066); assay: Natriuretic polypeptide receptor (hNpr1) antagonism - Pilot CMLD screen (AID 1347052; calls by dose curve;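 further: HEK293 cells with hNpr1 stimulated by hNppA peptide at 0.1 nM; cGMP level read as GloSensor luciferase luminescence after agonist stimulation; series mostly up to about 9.2 µM; on the % scale 0 is the no-effect control and ±100 the full control effect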)
Atrial natriuretic peptide receptor 1 (Homo sapiens), sequence (P16066 whole entry, looked up): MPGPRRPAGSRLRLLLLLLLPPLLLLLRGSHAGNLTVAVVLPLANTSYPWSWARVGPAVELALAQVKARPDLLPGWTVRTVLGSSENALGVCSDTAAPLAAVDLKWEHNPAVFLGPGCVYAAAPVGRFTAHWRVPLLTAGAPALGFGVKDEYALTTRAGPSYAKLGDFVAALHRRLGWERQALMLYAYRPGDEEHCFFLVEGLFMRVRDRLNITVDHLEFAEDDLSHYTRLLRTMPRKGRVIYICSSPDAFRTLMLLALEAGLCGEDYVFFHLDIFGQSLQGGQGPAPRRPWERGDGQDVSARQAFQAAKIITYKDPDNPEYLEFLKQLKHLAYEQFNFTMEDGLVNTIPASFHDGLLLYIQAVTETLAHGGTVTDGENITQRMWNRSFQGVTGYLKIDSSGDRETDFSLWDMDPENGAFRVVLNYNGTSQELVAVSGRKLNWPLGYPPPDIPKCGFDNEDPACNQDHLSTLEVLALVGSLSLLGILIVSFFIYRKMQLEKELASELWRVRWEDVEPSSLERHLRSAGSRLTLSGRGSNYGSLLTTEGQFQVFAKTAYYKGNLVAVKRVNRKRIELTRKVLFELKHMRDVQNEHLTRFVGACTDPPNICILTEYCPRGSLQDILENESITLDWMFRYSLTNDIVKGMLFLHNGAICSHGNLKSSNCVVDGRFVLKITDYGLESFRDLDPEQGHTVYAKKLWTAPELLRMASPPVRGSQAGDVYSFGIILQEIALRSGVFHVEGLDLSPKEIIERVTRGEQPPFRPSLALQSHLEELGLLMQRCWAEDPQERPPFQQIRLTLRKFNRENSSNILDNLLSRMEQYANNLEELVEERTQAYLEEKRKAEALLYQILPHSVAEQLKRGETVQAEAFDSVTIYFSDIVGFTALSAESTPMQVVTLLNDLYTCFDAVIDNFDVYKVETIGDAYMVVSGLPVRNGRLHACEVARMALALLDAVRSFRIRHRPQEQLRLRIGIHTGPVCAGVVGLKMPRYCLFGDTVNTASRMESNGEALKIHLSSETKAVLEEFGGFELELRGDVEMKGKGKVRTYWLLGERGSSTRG

[11] = qHTS Assay for Identification of Small Molecule Agonists for Hypoxia Response Element Signaling Pathway (AID 914; active means well fitted activation curve with a large enough effect in the signal ratio, with a control signal flat, not every such curve was filed as active; the % refers to the signal ratio; further: % of control where 0% means no effect); conditions: ME-180 (cervical carcinoma) HRE-bla reporter, beta-lactamase ratio, CoCl2, 17 h; stronger effect = higher value
How it was run: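 In Opti-MEM containing 0.5% dialyzed FBS and 10 mM HEPES, ME-180 HRE-bla cells received a compound titration and EC50 CoCl2. They were incubated 17 hours, then CCF4-loaded 2.5 hours at room temperature before ratio reading.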

[12] = qHTS for Inhibitors of Plasmodium falciparum (CP250) proliferation (AID 504320);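 further: plate controls were DMSO vehicle for no effect and 0.29 µM artemisinin control for full effect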
How it was run: as §1

N#CCCN(CC#Cc1ccccc1)OCc1ccccc1
inactive: activity change, positive = activation [3] -80.9% [at 11.4 µM] | activity change, negative = inhibition [4] -16.6% [at 11.4 µM] | Potency [6] | Potency [7] | Potency [8] | Potency [9] | Potency [10]
active: Potency [1] 3160 nM | Potency [2] 199 nM | Potency [5] 316 nM

C[C@@H]1CC[C@H]2C(=O)NC[C@@H](O)CN2[C@@H]1c1ccc(Br)cc1
active: Potency [5] 2000 nM
inactive: activity change, positive = activation [3] -42.5% [at 11.4 µM] | activation [11] -3.48% | Potency [6] | Potency [7] | Potency [8] | Potency [9] | Potency [12] | Potency [10]

C=CC1=C2C=C(C3CC3)N(CCN3CCOCC3)C=C2C(=O)C(C)(OC(=O)c2ccco2)C1=O (stereo not drawn)
inactive: Potency [6] | Potency [7] | Potency [8] | Potency [12] | Potency [10]

CCOC(=O)C1=CN(CCC=C(C)C)C(=O)N(C(C)=O)C1c1ccccc1 (stereo not drawn)
inactive: Potency [6] | Potency [7] | Potency [8] | Potency [12] | Potency [10]

C=CC1=C2C=C(C3CC3)N(CCCOC(C)C)C=C2C(=O)C(C)(OC(=O)c2ccco2)C1=O (stereo not drawn)
inactive: activity, negative = inhibition [6] 4.15% [at 1.12 µM] | Potency [7] | Potency [8] | Potency [12] | Potency [10]

CCN1C(=NCCc2cccnc2)NC(CCc2ccccc2)C(C(=O)OC)=C1C (stereo not drawn)
inactive: Potency [6] | Potency [7] | Potency [8] | Potency [12] | Potency [10]

COC(=O)C12CC3(CCC4C5C(C(OCc6ccccc6)C41)C52)OCCO3 (stereo not drawn)
active: Potency [5] 1580 nM
inactive: activity change, negative = inhibition [2] -29.8% [at 11.4 µM] | activity change, negative = inhibition [4] 0.322% [at 11.4 µM] | Potency [6] | Potency [7] | Potency [8] | Potency [9] | Potency [12] | Potency [10]

COc1ccc([C@]23Cc4c(ccc5ccccc45)[C@H](O2)c2c(cc(-c4ccccc4)oc2=O)O3)cc1
inactive: Potency [6] | Potency [7] | Potency [8] | Potency [12] | Potency [10]

O=C(NN=C1C[C@@H](O)[C@H](O)[C@H]2[C@@H]3C(=O)N(C4CCCCC4)C(=O)[C@@H]3CC[C@@H]12)OCc1ccccc1
inactive: Potency [6] | Potency [7] | Potency [8] | Potency [12] | Potency [10]

O=C1CCCC=C1C(O)COCc1ccccc1 (stereo not drawn)
inactive: Potency [6] | Potency [7] | Potency [8] | Potency [12] | Potency [10]

COC(=O)[C@H](COC(C)(C)C)NC(=O)O[C@@H]1C(=O)c2cc(Br)ccc2O[C@H]1c1ccc2c(c1)OCO2
inactive: Potency [6] | Potency [7] | Potency [8] | Potency [12] | Potency [10]

Cc1cc(C)c(S(=O)(=O)OC[C@H]2C=CC[C@@H](CCC[C@H]3O[C@H](C(=O)OC(C)C)CC[C@@H]3C)O2)c(C)c1
inactive: Potency [6] | Potency [7] | Potency [8] | Potency [12] | Potency [10]

CCN1C(=NCc2ccco2)N[C@@H](c2ccccc2)[C@H](C(=O)OC)[C@H]1C
inactive: Potency [6] | Potency [7] | Potency [8] | Potency [12] | Potency [10]

COC(=O)CCCC1=CC2=CC(=O)C(C)(OC(=O)c3cccs3)C(=O)C2=CN1C1CCCC1 (stereo not drawn)
inactive: activity, negative = inhibition [6] -0.45% [at 1.12 µM] | Potency [7] | Potency [8] | Potency [12] | Potency [10]

CC(=O)[C@@H]1[C@@H](C)N(Cc2ccccc2)C(=O)N[C@H]1c1ccccc1
inactive: Potency [6] | Potency [7] | Potency [8] | Potency [12] | Potency [10]

C=C(C(C)=O)C(O)c1ccc(Cl)cc1 (stereo not drawn)
inactive: Potency [6] | Potency [7] | Potency [8] | Potency [12] | Potency [10]

CC1(OC(=O)C2CCCC2)C(=O)C=C2C=C(c3ccsc3)N(C3CCCC3)C=C2C1=O (stereo not drawn)
inactive: activity, negative = inhibition [6] -4.53% [at 1.12 µM] | Potency [7] | Potency [8] | Potency [12] | Potency [10]

COC(=O)C1=C(C(=O)OC)[C@@H]2N(C)c3ccccc3[C@@]23C[C@@H](C(=O)OC)N(C(=O)c2cc(C)oc2C)C3=N1
inactive: Potency [6] | Potency [7] | Potency [8] | Potency [12] | Potency [10]

COC1=C[C@H](C(=O)NCCOC(C)=O)[C@H](C)[C@@H](c2ccccc2)CC1=O
inactive: Potency [6] | Potency [7] | Potency [8] | Potency [12] | Potency [10]

Cc1ccc(S(=O)(=O)n2c3ccccc3c3nnc(C(=O)c4ccccc4)nc32)cc1
active: Potency [2] 3980 nM
inactive: activity change, positive = activation [3] -61.8% [at 11.4 µM] | Potency [6] | Potency [7] | Potency [8] | Potency [9] | Potency [12] | Potency [10]

CCCCCCCC1=Cc2ccccc2C(CC(C)=O)N1C(=O)OC (stereo not drawn)
inactive: activity change, positive = activation [3] -59.5% [at 11.4 µM] | Potency [6] | Potency [7] | Potency [10]
active: Potency [5] 2510 nM | Potency [9] 1690 nM
1.69 µM (active) and inactive: Potency [8]

O=C1N[C@H](Cc2ccccc2)C(=O)N1Cc1cccc2ccccc12
inactive: Potency [6] | Potency [7] | Potency [8] | Potency [12] | Potency [10]

COC(=O)CC=C[C@@H](C)[C@H](OC)c1cc(OC)ccc1Br
inactive: Potency [6] | Potency [7] | Potency [8] | Potency [12] | Potency [10]

COC1=C[C@H](C(=O)NCc2ccccn2)[C@H](C)[C@@H](c2ccccc2)CC1=O
inactive: Potency [6] | Potency [7] | Potency [8] | Potency [12] | Potency [10]

CC(=O)OC[C@H]1O[C@@H](ON=C2C[C@@H](O)[C@@H](O)[C@@H]3[C@H]4C(=O)N(C5CCCCC5)C(=O)[C@@H]4CC[C@@H]23)[C@H](OC(C)=O)[C@@H](OC(C)=O)[C@H]1OC(C)=O
inactive: Potency [6] | Potency [7] | Potency [8] | Potency [12] | Potency [10]

CCCCC1=CC2=C(c3ccco3)C(=O)C(C)(OC(=O)c3ccc(OC)cc3)C(=O)C2=CN1CCc1ccccn1 (stereo not drawn)
inactive: Potency [6] | Potency [7] | Potency [8] | Potency [12] | Potency [10]

COC(=O)C1=C(C)N(Cc2ccccc2)C(=S)NC1c1ccccc1 (stereo not drawn)
inactive: Potency [6] | Potency [7] | Potency [8] | Potency [12] | Potency [10]

C[C@H]1CCCC(=O)N[C@@H](c2ccccc2)[C@@H](C)CCCC(=O)N[C@@H]1c1ccccc1
inactive: Potency [6] | Potency [7] | Potency [8] | Potency [12] | Potency [10]
